Out of some 2,400 compounds screened, about 220 (9.2%) were called active.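 Rule for the calls: active = signal change above the mean of dofetilide-free buffer controls plus 3 SD, so a positive margin; inactive = the rest.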 The entries come from a sample that favours actives as a whole.

The nature of this test: thallium signal changes without hERG – cell-based, CHO-K1 parental line, FluxOR thallium flux, counter-screen for hERG block protection project, confirmation (AID 1839).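 Note: compounds applied alone with no dofetilide to cells lacking hERG.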 To be noted: CHO-K1 parental cells, FluxOR thallium flux fluorescence; at 10 µM.
`NNC(=O)CNc1ccccc1Cl`: the signal change vs control minus 3*SD hit threshold (margin above threshold, higher = more increase) was -26% (inactive).
In the case of `CCCCSc1nnc(CCC)n1N` it was -30.7% (inactive).
The figure for `COc1ccc(C(=O)CC(=O)C(=O)Nc2ccccc2)cc1` is -20.3% (inactive).
In the case of `S=c1nc(Cc2ccccc2)[nH]c2ccccc12` it was 36% (active); in that of `CCOC(=O)/C(C)=N/NC(=O)c1ccc([N+](=O)[O-])cc1`, -4.1% (inactive).
On to `O=C(NC(=S)Nc1ccccc1Cl)c1ccco1`, for which the signal change vs control minus 3*SD hit threshold (margin above threshold, higher = more increase) is -7.5% (inactive).
The figure for `Cc1ccccc1NC(=O)C(=O)NNC(=O)COc1ccc2ccccc2c1` is -2.5% (inactive); for `Cc1ccc(O)c(C(=O)CC(=O)c2ccccc2Cl)c1` it is -27.9% (inactive); for `C=CCN(CC=C)C(=S)NC(=O)Cc1cccc2ccccc12` it is -17.1% (inactive).
The figure for `Cc1cc(-c2cccc(Br)c2)c(C#N)c(N)n1` is -34.5% (inactive).
The figure for `COc1cc(/C=C2/SC(=S)N(CC(=O)O)C2=O)ccc1OCC(=O)Nc1ccc(C)c(C)c1` is -34.3% (inactive); for `CC(NC(=O)CCCn1cc([N+](=O)[O-])cn1)c1ccccc1` (stereo not drawn) it is -29.8% (inactive); for `CCC1CCCCN1C(=S)NC(=O)c1cccc([N+](=O)[O-])c1` (stereo not drawn) it is -12.4% (inactive).
For `COc1ccc2nc(/N=C/c3c(C)[nH]n(-c4ccc(C)cc4C)c3=O)sc2c1`, the signal change vs control minus 3*SD hit threshold (margin above threshold, higher = more increase) is 22.3% (active).
The figure for `CCOc1cc(N2CCOCC2)c(OCC)cc1NC(=O)Cn1nc(C)c([N+](=O)[O-])c1C` is -22.7% (inactive); for `Cc1ccc(OCC(=O)NC(=S)Nc2ccc(Br)cn2)cc1C` it is -27.8% (inactive).
In the case of `O=C(N/N=C/C(Cl)=C/c1ccc([N+](=O)[O-])cc1)C(=O)Nc1ccc(C(=O)O)cc1` it was -32.7% (inactive).
As to `O=c1c(O)c(-c2cccs2)oc2ccccc12`, the signal change vs control minus 3*SD hit threshold (margin above threshold, higher = more increase) is 39.2% (active).
In the case of `Cc1ccc(/C=N/NC(=O)c2cc3ccccc3cc2O)o1` it was 18.2% (active); in that of `COc1cccc(C=NCC(C)N=Cc2cccc(OC)c2O)c1O` (stereo not drawn), -13.1% (inactive); in that of `S=c1[nH]nc(CSc2nc3ccccc3s2)n1C1CCCCC1`, -26.3% (inactive).
The figure for `CCOCCCn1c(=S)[nH]c2cc(C(=O)NCCOC)ccc2c1=O` is -21.5% (inactive); for `O=C(NNC(=O)c1ccc(Cl)cc1Cl)c1cnccn1` it is -29% (inactive); for `COc1ccc(S(=O)(=O)Nc2ccc(Cl)cn2)c(C)c1C` it is -32.2% (inactive).
With `CC/C(=N\NC(=S)Nc1cccc(C)c1)c1ccccc1`, the signal change vs control minus 3*SD hit threshold (margin above threshold, higher = more increase) was -31.9% (inactive).
The figure for `O=c1c2cc(Cl)ccc2nc(-c2ccccc2)n1O` is -7.8% (inactive); for `O=C(NC(=S)Nc1ccccc1)c1csnn1` it is 50.8% (active); for `O=C(NC(=S)N1CCc2ccccc21)c1ccc(Br)o1` it is -18.4% (inactive).
The figure for `O=C(NC(=S)N(Cc1ccccc1)Cc1ccccc1)c1ccccc1F` is -6.4% (inactive); for `O=C(NC(=S)Nc1cccc(Cl)c1N1CCCCC1)c1ccco1` it is -27.7% (inactive).
In the case of `CC(C)(C)c1cc(C(=O)NNC(=O)c2ccc(Cl)cc2)no1` it was -1.2% (inactive); in that of `CC(C)c1ccc(OCC(=O)NN2C(=O)c3ccccc3C2=O)c(Br)c1`, -24% (inactive).
Turning to `O=C(NC(=S)N1CCN(c2nc(-c3ccccc3)cs2)CC1)c1cncc(Br)c1`, the signal change vs control minus 3*SD hit threshold (margin above threshold, higher = more increase) was -12.3% (inactive).
The figure for `COc1ccc(C2N=C(c3ccccc3)C(C)(C)N2O)cc1` (stereo not drawn) is -23.4% (inactive).
The figure for `CC(=O)Oc1c(-c2ccc(Br)o2)oc2ccccc2c1=O` is 63.5% (active); for `CCC(=O)NC(=S)NNC(=O)c1ccccc1[N+](=O)[O-]` it is -28% (inactive).
For the compound `Cc1cccc(N/C(N)=N/c2nc(C)cc(=O)[nH]2)c1`, the signal change vs control minus 3*SD hit threshold (margin above threshold, higher = more increase) was -33% (inactive).
In the case of `CCc1ccc(NC(=O)C(=O)NNC(=O)c2cccs2)cc1` it was 18.1% (active); in that of `CC(C)=CCCC1=CCC2C(=O)NNC(=O)C2C1` (stereo not drawn), -33.3% (inactive).
In the case of `O=C1NCCN1Cc1ccccc1F` it was -30.6% (inactive); in that of `O=C(CCn1c(=S)[nH]c2cc3c(cc2c1=O)OCO3)NCc1ccc(Cl)cc1`, -22.3% (inactive).
The figure for `Cc1ccc(/C=C/C(=O)c2ccccc(=O)c2O)cc1C` is -20.1% (inactive); for `CC(C)NC(=S)N/N=C/c1ccc(C(C)(C)C)cc1` it is -20.4% (inactive).
Take `COc1ccc(NC(=O)C(=O)NNC(=O)c2ccc(Cl)cc2Cl)cc1`: the signal change vs control minus 3*SD hit threshold (margin above threshold, higher = more increase) is -20.1% (inactive).
The figure for `Cc1snnc1C(=O)NC(=S)Nc1ccccc1` is 5.3% (active); for `COC(=O)c1ccc(-n2c(C)nc(=O)c(-c3ccccc3)c2C)cc1` it is -20.1% (inactive).
In the case of `COCCCn1c(=S)[nH]c2sc3c(c2c1=O)CCCC3` it was 2.5% (active); in that of `COc1ccc(C(=O)CC(=O)C(=O)Nc2ccc(C)cc2Cl)cc1`, -13.5% (inactive).
`CCOc1ccccc1NC(=O)C(=O)CC(=O)c1ccc(OC)cc1`: the signal change vs control minus 3*SD hit threshold (margin above threshold, higher = more increase) is -20.6% (inactive).
For `COc1ccccc1C(=O)NC(=S)NNC(=O)c1sc2ccccc2c1Cl`, the signal change vs control minus 3*SD hit threshold (margin above threshold, higher = more increase) was 23.2% (active).
In the case of `CC(C)(C)C1(O)CC(C(F)(F)F)=NN1C(=O)Cc1ccc([N+](=O)[O-])cc1` (stereo not drawn) it was -27% (inactive).
As to `COCCCn1c(=S)[nH]c2c(sc3ccccc32)c1=O`, the signal change vs control minus 3*SD hit threshold (margin above threshold, higher = more increase) was -36.9% (inactive).
Turning to `COc1cc(Cl)c(C)cc1NC(=O)CSc1sc2c(O)cc(=O)[nH]c2c1C#N`, the signal change vs control minus 3*SD hit threshold (margin above threshold, higher = more increase) was -30.6% (inactive).
The figure for `C/C(=N/NC(=O)c1cc2ccccc2cc1O)c1ccco1` is 3.4% (active); for `CCOc1ccc(/C=C2\CCc3ccccc3C2=O)cc1` it is -33.6% (inactive).
The figure for `Oc1ccc(N=Nc2ccccc2-c2nn[nH]n2)c(O)c1` is -14.2% (inactive).
In the case of `CCSc1nnc(NC(=O)Cn2cnc3c2c(=O)n(C)c(=O)n3C)s1` it was -29.2% (inactive); in that of `COc1cc(OC)cc(-c2nc3ccccc3c(=O)n2OC(=O)c2ccc(Br)cc2)c1`, -34.9% (inactive); in that of `CCCCNC(=O)N1CCCC(C(=O)c2cc(C)c(OC)c(C)c2)C1` (stereo not drawn), -38% (inactive).
For the compound `COc1ccc(N2C(=O)/C(=C/c3cccs3)NC2=S)cc1`, the signal change vs control minus 3*SD hit threshold (margin above threshold, higher = more increase) was -29.8% (inactive).
The figure for `O=S(=O)(Nc1ccc(Cc2ccncc2)cc1)c1ccc(Cl)c(Cl)c1` is -33.7% (inactive); for `Cc1csc2ncc(C(=O)N3c4ccccc4CC3C)c(=O)n12` (stereo not drawn) it is -16.4% (inactive); for `CCOC(=O)c1sc(NC(=S)NC(=O)c2cccc(OC)c2)nc1C` it is -15.5% (inactive).
The figure for `C/C(=N\NC(=S)Nc1c(C)cccc1C)c1cc2ccccc2o1` is -26% (inactive).
In the case of `O=C(NC(=S)Nc1nc2ccccc2s1)c1cccs1` it was -8.5% (inactive); in that of `CCCCn1c(-c2csc(C(C)C)c2)n[nH]c1=S`, -20.9% (inactive).
As to `S=c1nc(C2CCCCC2)n(-c2ccccc2)[nH]1`, the signal change vs control minus 3*SD hit threshold (margin above threshold, higher = more increase) was -0.7% (inactive).
As to `O=C(N/N=C/c1cc(Cl)ccc1O)c1ccccc1Br`, the signal change vs control minus 3*SD hit threshold (margin above threshold, higher = more increase) is -21.5% (inactive).
In the case of `COc1cc(/C=C/C(=O)N[C@@H](Cc2c[nH]c3ccccc23)C(=O)O)ccc1O`, the signal change vs control minus 3*SD hit threshold (margin above threshold, higher = more increase) is -19.7% (inactive).
In the case of `Cc1ccc(-c2c(=O)n(O)c3ccccc3[n+]2[O-])cc1` it was 15.9% (active); in that of `C/C(=N\NC(=O)c1cc2ccccc2cc1O)c1ccc(C)o1`, 3.3% (active); in that of `COC(=O)C1=NN(C(=O)c2ccc(Cl)cc2)C(O)(c2ccccc2)C1` (stereo not drawn), 17.7% (active).
In the case of `Cc1cc(=S)[nH]c2c(C)cccc12` it was -20% (inactive); in that of `O=C(Nc1nc2c(Br)cc(Br)cc2c(=O)s1)C1CCC1`, -21% (inactive); in that of `Cc1ccc(C(=O)NNC(=S)NC(=O)c2ccccc2)cc1`, -43.2% (inactive).
As for `CC(=O)c1c(NC(=O)c2ccccc2)[nH]c(-c2ccccc2)nc1=S`, the signal change vs control minus 3*SD hit threshold (margin above threshold, higher = more increase) is -26.3% (inactive).
The figure for `CC12CCC(C(=O)OC3CCCCC3)(OC1=O)C2(C)C` (stereo not drawn) is -36.3% (inactive).
In the case of `CC(C)CSC1=NSC2=NC(=O)/C(=C\c3ccccc3)C(=N)N12` it was -21.5% (inactive); in that of `CN(C)c1ccc(N=Nc2ccc(C(=O)O)cc2)cc1`, -27.2% (inactive); in that of `CC(C)n1c(=S)[nH]c2scc(-c3cccs3)c2c1=O`, 28.9% (active).
As to `COc1ccccc1C(=O)NNC(=O)C(=O)Nc1ccc(C)c(Cl)c1`, the signal change vs control minus 3*SD hit threshold (margin above threshold, higher = more increase) was 55.4% (active).
Consider `O=C(NC(=S)Nc1ccc(N2CCCCC2)cc1)c1cccs1`, for which the signal change vs control minus 3*SD hit threshold (margin above threshold, higher = more increase) is -2.8% (inactive).
In the case of `COc1ccc(-n2nc(C)cc2Nc2ccccc2C(=O)O)cc1` it was 0.3% (active); in that of `CCN(CC)C(=O)CN1C(=O)c2cccc3cccc(c23)C1=O`, -21.1% (inactive).
The figure for `CCC(C)n1c(=S)[nH]c2ccccc2c1=O` (stereo not drawn) is -5.7% (inactive); for `Cc1[nH]n2c(=O)cc(C(C)C)nc2c1-c1ccccc1` it is -21.7% (inactive); for `S=c1[nH]c(-c2cccs2)cn1-c1ccccc1` it is -21.8% (inactive).
As for `COc1cc(NC(=O)c2ccccc2OCc2ccccc2)cc(OC)c1OC`, the signal change vs control minus 3*SD hit threshold (margin above threshold, higher = more increase) was -34.3% (inactive).
In the case of `Cc1ccccc1C(=O)NNC(=O)c1cccc([N+](=O)[O-])c1` it was -30% (inactive).
The figure for `Oc1c(N=NC(=S)Nc2ccccc2F)c2ccccc2n1Cc1ccccc1` is -17.5% (inactive); for `CCOc1ccc(C(C)NC(=S)NC2CCCCC2)cc1` (stereo not drawn) it is -15.5% (inactive).
`Cc1nn(-c2ccc(Cl)cc2)c2sc(C(=O)c3c(N)n(C)c(=O)n(C)c3=O)cc12`: the signal change vs control minus 3*SD hit threshold (margin above threshold, higher = more increase) is -34.5% (inactive).
In the case of `CC(C)(C)c1ccc(C(=O)NC(=S)Nc2nc3c(s2)CCCC3)cc1`, the signal change vs control minus 3*SD hit threshold (margin above threshold, higher = more increase) was -9.2% (inactive).
In the case of `O=C(CSc1nc(N2CCCCC2)nc(N2CCCCC2)n1)c1ccccc1` it was -13.7% (inactive).
In the case of `CCN(CC)C(=S)NC(=O)c1ccc(OC)c(Br)c1` it was -18.8% (inactive); in that of `Cc1cccc(-n2c(=S)[nH]c3sc4c(c3c2=O)CCc2ccccc2-4)c1`, -27.1% (inactive); in that of `Oc1c(Br)cc(Br)cc1C=Nc1ccc2[nH]ncc2c1`, 11% (active).
The figure for `CCOC(=O)c1c(O)c2ccccc2n(C)c1=O` is -25% (inactive).
For `COc1ccc(C(=O)NC(=S)N2CCC(C)CC2)cc1`, the signal change vs control minus 3*SD hit threshold (margin above threshold, higher = more increase) was -29% (inactive).
The figure for `COc1ccccc1NC(=O)C(=O)NNC(=O)COc1ccc2ccccc2c1` is 59.2% (active); for `COc1cc(S(=O)(=O)NCC2COCCO2)ccc1-n1cnnn1` (stereo not drawn) it is -28.3% (inactive); for `Cc1[nH]n(-c2ccc(Cl)cc2)c(=O)c1/C=N/c1nnc(-c2ccccc2)s1` it is 78.7% (active).
The figure for `O=C(NC(=S)N1CCCc2ccccc21)c1ccc([N+](=O)[O-])cc1` is -14.7% (inactive).

Source of the values: PubChem BioAssay AID1839 (Johns Hopkins Ion Channel Center, 2009).
